Compound activity (PubChem BioAssay)
Most compounds without a hit are left out; they make up all but 4.8% or so of the library.
DAX1 inh-1: inhibitors of human orphan nuclear receptor DAX1 (NR0B1). HEK293 Gal4-DAX1 luciferase reporter, luminescence. inhibition, % at 6.75 µM. 340,000 compounds, 0.99% hits;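 active = inhibition above the mean over all tested compounds plus 3 SD, cut at about 4.2% in these data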;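 also: 0% = DAX1-transfected cells with DMSO and 100% = empty-vector control cells with DMSO; inhibition shows as a rise in luminescence from relieved DAX1 repression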
hcDAF-12 act: H. contortus DAF-12 activation, primary screen; HEK293 hcDAF-12 lit1-tk-luc reporter, luminescence; 0% DMSO, 100% Δ7-dafachronic acid; activation, % at 6.8 µM; 370,000 compounds, 1.4% hits; AID 652067;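 active = activation above the mean of all tested compounds plus 3 SD, cut at about 5.5% in these data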;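 also: 100% = response to 3 µM Δ7-dafachronic acid high control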
DAX1 inh-2: inhibitors of DAX1 repression of SF-1 activated StAR promoter; HEK293T StAR-luciferase reporter, SF-1/DAX-1 repression relief; inhibition, % at 6.8 µM; 370,000 compounds, 1.1% hits;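 active = inhibition above the mean over all tested compounds plus 3 SD, cut at about 3.6% in these data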;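 also: 0% = DAX-1 cells with DMSO and 100% = cells lacking DAX-1 with DMSO; higher inhibition means more luminescence from relief of DAX-1 repression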
hgDAF12 agonist: hgDAF-12 agonism, primary luciferase screen | HEK293 GAL4-hgDAF12 UAS-luciferase reporter, agonist luminescence; normalized to butyrate control | activation, % at 6.8 µM | 370,000 compounds, 1.8% hits;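 active = activation above a cutoff set at the mean of all screened compounds plus 3 SD, cut at about 10% in these data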;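 also: 0% = DMSO wells and 100% = sodium butyrate wells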
ssDAF-12 act: activators of S. stercoralis DAF-12 nuclear receptor | 370,000 compounds, 1% hits | AID 652126 | HEK293 ssDAF-12/GRIP1 lit1-tk-luc reporter, luminescence; % of 3 µM dafachronic acid response | activation, % at 6.8 µM;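 active = activation above the mean over all tested compounds plus 3 SD, cut at about 0.9% in these data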;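 also: 0% = DMSO-only wells and 100% = 3 µM delta7-dafachronic acid wells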
SMARCA2 activ: increases SMARCA2 function in MMTV reporter cells | AID 652017 | activation, % at 9.1 µM | 370,000 compounds, 1% hits | MG213 cells, MMTV-luciferase reporter, dexamethasone, overnight; in the data active = activation above about 7.8%;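 also: 0% = vehicle wells and 100% = reference activator wells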
LXR ag: counter-screen for hcDAF-12 agonists: agonists of human LXR-beta | shares compounds with hcDAF-12 act | HEK293 Gal4-LXR tk-luc reporter, luminescence, 24 h; normalized: DMSO 0%, positive control 100% | activation, % at 6.8 µM | 3,400 tested, under 10 active | AID 743027;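 active = mean percent activation of the reporter above a cutoff set as the average over tested compounds plus their standard deviation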
Target sequence (P55055 whole entry, looked up, the tested form may be a part): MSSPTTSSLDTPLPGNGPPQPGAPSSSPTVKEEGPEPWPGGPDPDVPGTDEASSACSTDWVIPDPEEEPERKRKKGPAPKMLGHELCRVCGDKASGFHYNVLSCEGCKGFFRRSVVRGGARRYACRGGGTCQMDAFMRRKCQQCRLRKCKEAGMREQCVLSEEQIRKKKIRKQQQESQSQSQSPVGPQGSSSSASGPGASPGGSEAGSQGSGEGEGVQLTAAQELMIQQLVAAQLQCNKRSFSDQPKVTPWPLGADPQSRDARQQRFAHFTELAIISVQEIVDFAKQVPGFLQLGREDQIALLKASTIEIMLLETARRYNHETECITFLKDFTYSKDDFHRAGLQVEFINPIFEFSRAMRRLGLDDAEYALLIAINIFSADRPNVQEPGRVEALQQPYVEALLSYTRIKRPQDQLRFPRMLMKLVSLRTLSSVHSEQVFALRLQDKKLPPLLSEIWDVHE
hcDAF12 conf: confirmation of H. contortus DAF-12 agonists; shares compounds with hcDAF-12 act; HEK293 hcDAF-12 lit1-tk-luc reporter, luminescence; % of Δ7-dafachronic acid response; activation, % at 6.8 µM; 3,400 compounds, 61% hits; AID 743032;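 active = mean activation across triplicate tests above the threshold derived from the earlier primary screen, cut at about 5.5% in these data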;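 also: 0% = DMSO only wells and 100% = 3 µM Δ7-dafachronic acid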
Active calls of the source: *; x = not tested or not shown.

SMILES	DAX1 inh-1	hcDAF-12 act	DAX1 inh-2	hgDAF12 agonist	ssDAF-12 act	SMARCA2 activ	LXR ag	hcDAF12 conf
N#Cc1ccc(Cl)cc1NC(=O)COC(=O)[C@H](CCC(N)=O)NC(=O)c1ccc(F)cc1	0.3	9.4*	0.7	-0.4	-0.4	-4.6	-0.3	1.0
COc1ccccc1-c1nc(-c2ccccn2)no1	-3.2	8.6*	2.8	7.8	-0.3	4.1	1.0	10.3*
O=P1(O)C=C(c2ccccc2)OC(c2ccccc2)=C1	0.2	9.9*	0.9	7.5	1.4*	4.0	0.6	11.2*
C=CCN1C(=O)[C@H](CC(=O)NCCc2ccccc2OC)[C@@]2(C(=O)OCC)CCCC=C12	x	-1.3	-0.8	1.9	-0.4	-1.5	x	x
C/C(=N\Nc1nc(C(C)(C)C)cs1)c1ccccc1	6.6*	7.0*	0.5	12.7*	2.2*	4.9	1.4	8.6*
COc1ccc(-c2nc(NCCCN(C)C)c3ccccc3n2)cc1	6.7*	10.0*	1.9	9.2	0.3	5.0	0.1	9.3*
CC(=O)N1CCN(C(=S)Nc2ccc(SC(F)F)cc2)CC1	0.0	-2.2	-0.2	1.4	0.0	-1.7	x	x
CCn1c(=O)cc(SCC(=O)NCc2ccc(C)cc2)c2ccccc21	1.5	-2.1	-0.2	-0.8	-1.5	-2.8	x	x
O=C(NCCN1CCc2ccccc2C1)C1CCN(S(=O)(=O)N2CCC3(CC2)OCCO3)CC1	-1.6	7.5*	-0.5	1.4	0.6	0.0	-0.1	0.8
CCC(=O)NNc1ncnc2ccccc12	1.4	6.9*	0.1	-0.6	0.3	0.6	-0.1	4.7
COc1nc(-c2ccc3c(c2)OCO3)n(-c2ccc(NC(=O)CSc3ccccc3)cc2)n1	0.2	-2.4	-1.1	0.9	-1.9	0.0	x	x
CC(=O)c1ccc(NC(=O)c2onc(C)c2Cl)cc1	0.1	7.8*	2.6	9.4	-0.3	3.1	1.1	6.4*
COc1ccc2cc(C3CC(c4cccs4)=NN3S(C)(=O)=O)c(Cl)nc2c1 (stereo not given)	-1.4	-0.7	-0.8	0.7	-1.3	-1.2	x	x
CCOC(=O)C1CCCN(C(=O)c2ccncc2)CC1 (stereo not given)	x	-0.6	0.8	1.7	-1.7	-1.7	x	x
Cc1ccc(NC(=O)C=NOCC(=O)Nc2cc(C)cc(C)c2)cc1	1.2	1.1	-1.1	3.5	0.5	2.9	x	x
O=c1[nH]ncc(NCCCO)c1Cl	-0.4	-1.2	1.2	-2.0	-1.2	-0.8	x	x
O=C(CSc1ncccn1)Nc1ccc2c(c1)OCO2	0.2	0.9	0.2	0.3	-0.2	-0.7	x	x
Cc1c(C)n(C)c2ccc(C(=O)NCCCN3CCN(c4ccccc4F)CC3)cc12	-0.1	-2.3	-0.1	1.1	-1.3	-0.7	x	x
O[C@@H]1CN(CC2CCCCC2)[C@@H](c2ccccc2)C[C@H]1n1cc(C2CC2)nn1	1.9	-0.3	0.7	-3.4	-0.4	-5.2	x	x
O=C(NCc1ccc(F)cc1)c1cc(-c2ccco2)on1	-0.9	-0.5	-0.3	2.0	-0.9	0.4	x	x
O=C(Cc1cccc2ccccc12)Nc1ccc(O)cc1C(=O)O	0.9	-0.3	0.1	3.9	-0.6	-0.9	x	x
COc1ccc(NC(=O)c2cc3ccccc3o2)cc1	1.8	7.2*	2.3	12.3*	0.8	1.3	1.5	7.3*
CCC(C)(C)NC(=O)C(c1ccc(C)cc1)N(Cc1cccs1)C(=O)c1ccc2c(c1)OCCO2 (stereo not given)	-0.3	-0.8	0.1	-2.2	-1.4	-1.1	x	x
COc1cccc(Nc2nc3ccccc3n3nnnc23)c1	0.9	-1.3	0.8	4.3	-0.6	4.4	x	x
COc1ccccc1-c1nnc(SCC(=O)N2CCCC2)o1	2.6	6.7*	0.7	1.1	1.4*	2.8	0.1	9.1*
